Source: PubChem
Luciferase inh = Firefly luciferase inhibition profiling of diverse chemical library using quantitative high-throughput screening; Luciferin 4-monooxygenase (Photinus pyralis), P08659; purified P. pyralis luciferase, luminescence, biochemical; Potency, µM (highest dose often 115 µM), actives largely listed as inhibitors; actives 2.5% (n = 76,000); AID 1347043, 2019; note: nearly all actives have a fitted effect of over 65% in size
Target sequence (P08659 whole entry, looked up): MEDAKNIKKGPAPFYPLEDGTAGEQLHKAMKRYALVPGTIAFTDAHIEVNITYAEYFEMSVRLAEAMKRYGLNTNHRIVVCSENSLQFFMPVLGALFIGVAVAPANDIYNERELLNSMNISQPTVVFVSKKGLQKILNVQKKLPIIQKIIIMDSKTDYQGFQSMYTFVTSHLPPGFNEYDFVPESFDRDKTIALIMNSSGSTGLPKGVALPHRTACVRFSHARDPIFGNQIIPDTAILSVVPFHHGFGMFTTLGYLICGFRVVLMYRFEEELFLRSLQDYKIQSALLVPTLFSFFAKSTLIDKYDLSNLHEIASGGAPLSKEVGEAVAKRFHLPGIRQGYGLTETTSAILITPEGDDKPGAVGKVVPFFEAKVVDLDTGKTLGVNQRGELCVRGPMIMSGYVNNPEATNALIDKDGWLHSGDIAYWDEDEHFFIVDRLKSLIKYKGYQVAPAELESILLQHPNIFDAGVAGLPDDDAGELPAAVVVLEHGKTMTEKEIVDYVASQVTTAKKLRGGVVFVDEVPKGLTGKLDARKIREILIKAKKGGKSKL
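FLuc 10nM, D-luciferin 10uM, ATP 10uM, Mg acetate 10mM, Tris acetate pH 7.5, Tween/BSA; cpd qHTS; enzyme added last; CCD luminescence.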
GPT2 inh = Primary qHTS assay for inhibitors of Glutamate pyruvate transaminase 2 (GPT2) | Recombinant GPT2, coupled pyruvate oxidase/HRP Amplex Red fluorescence | Potency, µM (titrated, usually from 57.7 µM), for the others: top-dose activity change, negative = inhibition, hits mostly inhibitors | actives 0.25% (n = 100,000); note: nearly all actives have a fitted effect of over 60% in size
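GPT2 10ng/uL, a-KG 250uM, L-Ala 2mM, HEPES pH7.5 + 0.0001% Tween; 30 min RT. Then Amplex mix (PO/HRP/ThPP), 30 min RT dark, fluorescence. AOA 50uM used as positive control.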
HEK293 tox = Cytotoxic Profiling in HEK 293 Cell Line of Diverse Libraries Using Quantitative High-Throughput Screening | HEK 293 viability, ATP luminescence (CellTiter-Glo), 48-72 h | Potency, µM (series often up to 115 µM), for the others: at the highest dose activity change, negative = cytotoxicity, usual class: inhibitors | actives 6.6% (n = 94,000); note: nearly all actives have a fitted effect of over 60% in size
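HEK 293 cells seeded at 250 cells/well were exposed to compound for 48 or 72 hr at 37 degree Celsius. Viability taken as ATP content by CellTiter-Glo luminescence.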
hNpr1 antagonist = Natriuretic polypeptide receptor (hNpr1) antagonism - Primary qHTS; Atrial natriuretic peptide receptor 1 (Homo sapiens), P16066; HEK293 hNpr1 GloSensor cGMP, ANP-stimulated luminescence; Potency, µM (series often up to 46.3 µM), inactives show at the top dose activity change, negative = inhibition, usual class: inhibitors; actives 1.6% (n = 76,000); AID 1347048, 2019; calls by dose curve; note: nearly all actives have a fitted effect of over 60% in size
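HEK293 cells stably expressing human Npr1 and cGMP GloSensor pGS-40F, loaded 2 h with 2% GloSensor reagent, given compound 30 min at room temperature. Luminescence read before and 20 min after 0.1 nM hNppA.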
NIH3T3 tox = Cytotoxic Profiling in NIH 3T3 Cell Line of Diverse Libraries Using Quantitative High-Throughput Screening | NIH 3T3 viability, CellTiter-Glo ATP luminescence, 48-72 h | Potency, µM (series often up to 96.7 µM), for inactives: top-dose activity change, negative = cytotoxicity, hits mostly inhibitors | actives 4.3% (n = 94,000); note: nearly all actives have a fitted effect of over 55% in size
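Cytotoxicity was measured by CellTiter-Glo ATP luminescence after 48 or 72 h compound exposure at 37 °C. Mouse NIH 3T3 fibroblasts were seeded at 400 cells/well and dosed by 23 nL pin transfer.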
An asterisk follows results filed as active; i = inactive; ? = inconclusive; . = not tested or not shown; [ ] = remark or other dose. Shown are actives, neighbours in structure and some others; about 10% of the full set was active somewhere. Unless noted, calls come from the whole dose curve; as a rule, active = well fitted curve in the direction sought with a large enough effect; inconclusive = small, poorly fitted or top-dose-only effect, or another doubt; inactive = no such curve, though single readings can be large; an effect the other way counts as inactive or inconclusive. % is set by controls: 0 for no effect and ±100 for the full control effect; potency is the fitted concentration of half-maximal effect.

SMILES | Luciferase inh | GPT2 inh | HEK293 tox | hNpr1 antagonist | NIH3T3 tox
CN1CC(=O)N(C2CCCNCC2)Cc2c(NCc3cccs3)ncnc21 (stereo not given) | . | 1.7% | i | . | 0.3%
O=C(c1ccco1)N1CC(Oc2ccccc2-c2nc(C3CC3)no2)C1 | . | i | ? | . | ?
CNC(=O)c1cc(C2CC2)nc2c1c(C1CCCN1C(=O)c1c(C)noc1C)nn2C (stereo not given) | . | . | -11.0% | . | -11.8%
COC(=O)CCNC(=O)C1c2ccccc2C(=O)N(Cc2ccccc2)C12CCCC2 (stereo not given) | i | i | -8.7% | 0.7% | 4.6%
COc1ccc(O[C@H]2COCCN(S(=O)(=O)c3ccc(OC)cc3)C2)cc1 | i | -10.4%[88.5 µM] | ? | -0.5%[70.6 µM] | ?
CCOC(=O)c1ccc(O)c(O)c1 | . | 28.2µM* | . | . | .
O=C1COCC2(CN(Cc3ccsc3)C2)CN1Cc1cccc(OC(F)(F)F)c1 | i | -6.9%[88.5 µM] | 63.1µM* | -19.1%[70.6 µM] | 44.7µM*
CC(C)c1noc(-c2cccn3c(CNC(=O)c4ccc(F)cc4Cl)nnc23)n1 | i | i | i | 1.9% | i
CC(=O)NCCC(=O)N1CCC(n2c(=O)[nH]c3ccccc32)CC1 | . | i | 1.7%[172 µM] | . | -1.7%[138 µM]
COc1ccc(F)cc1-c1ccc(CN2CCC(NC(=O)c3ccc(Cl)nc3)C2)cc1 (stereo not given) | . | . | 31.6µM* | . | 31.6µM*
COCCN1C(=O)[C@@H]2C[C@@H](CN2Cc2ccc3ccccc3n2)Oc2ccccc21 | ? | -17.5%[88.5 µM] | ? | -15.7%[70.6 µM] | 100µM*
Cn1cc(CN2CCOC[C@H]2c2ncc(-c3ccc(S(C)(=O)=O)cc3)[nH]2)c2ccccc21 | i | 0.1% | 20µM* | -3.4% | 35.5µM*
O=[S+]1([O-])NCC2(CCCN(Cc3ccc(Cl)cc3)C2)Oc2ncccc21 (stereo not given) | . | i | 89.1µM* | . | ?
COc1ccc(C(=O)NC2CCN(Cc3cccc(-c4cccs4)c3)CC2)cc1 | . | -2.8% | ? | . | ?
O=C(C1CC1)N1CCN2C(=O)NC[C@H]2C1 | i | 1.8%[88.5 µM] | 0.6%[287 µM] | 4.8%[122 µM] | 0.5%[279 µM]
COCCNC(=O)[C@@H]1Cc2cn(Cc3ccncc3)c3cccc(c23)[C@H](CC(C)C)N1 | i | 4.8%[88.5 µM] | 44.7µM* | -2.6%[70.6 µM] | 44.7µM*
COC(=O)CNC(=O)c1nc(-c2ccc(F)cc2)c2cnccn12 | i | ? | -22.6%[172 µM] | 0.0%[70.6 µM] | -12.4%[138 µM]
CN1CC(=O)N(c2ccc(Cl)cc2)Cc2c1ncnc2N1CCC(Cc2ccccc2)CC1 | i | i | 31.6µM* | 4.4% | ?
CC(=O)N1CCCC1c1nc(C2CN(Cc3ccc(F)c(Cl)c3)C2)no1 (stereo not given) | i | i | ? | -1.1% | ?
COCCn1ccc2c(C3=CCOCC3)nc(-c3cccc(N4CCOCC4)c3)cc21 | i | -1.9%[88.5 µM] | ? | 1.8%[70.6 µM] | 44.7µM*
COc1ccc(F)cc1-c1cccc(C(=O)NCCNC(=O)c2cccnc2)c1 | . | . | ? | . | 35.5µM*
O=C1OCC2(CCN(Cc3cccc(OC(F)(F)F)c3)C2)N1c1ccncc1 (stereo not given) | i | -2.3%[88.5 µM] | 100µM* | 6.7%[70.6 µM] | ?
Cc1ccc(C)c(N2CCN(C(=O)c3cc4n(n3)CC(c3ccc(Cl)cc3)OC4)CC2)c1 (stereo not given) | i | i | 44.7µM* | -19.7% | ?
Cn1c(C(=O)N[C@@H]2COCC[C@H]2Oc2ccc(C#N)cc2)cc(=O)n(C)c1=O | i | 4.9% | -2.3% | 6.3% | 1.3%
